Rows were chosen to be rich in hits. Some 2.9% of all compounds tested hit in one or more screens of this group.
MmCpn inh: inhibitors of Methanococcus maripaludis chaperonin TRiC (MmCpn); purified Mm-Cpn ATPase, ADP Transcreener TR-FRET; Potency, µM (doses to about 76.9 µM), for inactives: top-dose activity, negative = inhibition, hits mostly inhibitors; hit rate 0.031% among 330,000; active means well fitted inhibition curve with a large enough effect; inconclusive means small, poorly fitted or top-dose-only effect; further: potency means the concentration at half of the fitted maximal effect; on the % scale 0 is the no-effect control and ±100 the full control effect; nearly all actives have a fitted effect of over 80% in size
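Measured: ADP formation by purified Mm-CPN. Conditions: 25 nM protein, 10 uM ATP, Tris pH 7.4 with Mg2+, K+ and DTT, 37°C for 30 min. Detection: Transcreener HTRF after 30 min at room temperature.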
Rango dissoc inh: inhibition of RanGTP-driven Rango-importin beta dissociation; hit rate 0.071% among 340,000; AID 540253; Potency, µM (titrated, usually from 46.1 µM), inactives show top-dose activity change, negative = inhibition; Biochemical FRET Rango-importin beta, RanGTP-induced dissociation; O95149+P62826; further: potency means the concentration at half of the fitted maximal effect; % of control where 0% means no effect; nearly all actives have a fitted effect of over 45% in size
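Rango FRET biosensor (snurportin-1 IBB flanked by N-terminal EYFP and C-terminal CFP10) at 0.1 uM, with 0.25 uM importin beta in PBS, 1mM DTT, 0.02% Tween-20, 0.1% BSA. 0.6 uM Ran, 2mM GTP and 0.2 uM RCC1 were then added for 45 min at room temperature. Inhibition read as loss of FRET rise.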
PTAP TSG101 blk: blocks PTAP/TSG101 interaction to inhibit HIV-1 budding; Fluorescence polarization, FITC-PTAP peptide / Tsg101 binding; Potency, µM (top dose mostly 115 µM), for inactives: at the highest dose activity change, negative = inhibition, usual class: inhibitors; 340,000 tested, under 10 active; Q99816; AID 493005; active means well fitted inhibition curve with a large enough effect in the main read-out, with a control signal flat, not every such curve was filed as active; inconclusive means small, poorly fitted or top-dose-only effect, or effect the other way, or a change in a side signal; inactive means no such curve, though single readings can be large or run the other way; further: potency means the concentration at half of the fitted maximal effect; % of control where 0% means no effect
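Fluorescence polarization binding of Tsg101 binding domain (10 uM final) to FITC-labeled PTAP peptide (50 nM final) in HEPES pH 7.5 buffer with NaCl, Tween 20, EDTA, TCEP. Compounds added before peptide; binding 20 min at RT.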
DRD3 agonist: activates the human D3 dopamine receptor; D3R DiscoveRx beta-arrestin cells, luminescence, 90 min; P35462; AID 652048; hit rate 0.58% among 410,000; max activation, %; in the data active means max activation above about 30%; further: 0% is about no effect
Target sequence (P35462 whole entry, looked up): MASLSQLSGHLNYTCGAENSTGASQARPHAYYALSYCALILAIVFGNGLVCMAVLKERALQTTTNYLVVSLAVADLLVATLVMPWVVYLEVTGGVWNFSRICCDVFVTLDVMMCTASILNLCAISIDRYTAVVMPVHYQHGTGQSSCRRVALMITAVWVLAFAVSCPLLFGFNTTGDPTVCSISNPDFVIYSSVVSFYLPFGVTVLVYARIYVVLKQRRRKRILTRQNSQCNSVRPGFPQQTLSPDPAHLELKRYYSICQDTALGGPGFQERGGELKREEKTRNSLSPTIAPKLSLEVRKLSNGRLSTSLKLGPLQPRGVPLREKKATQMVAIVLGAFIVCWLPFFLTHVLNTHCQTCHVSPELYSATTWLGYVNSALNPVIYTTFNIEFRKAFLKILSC
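Agonist-mode cell screen: cells plated at 1500/well and incubated overnight at 37 °C, then exposed to library compounds for 90 min at 37 °C. Detection reagent was added for 30–60 min at room temperature, and luminescence was read.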
Rango-impB inh: prevents formation of the Rango-importin beta complex | Q14974 | Potency, µM (top dose mostly 92.2 µM), for the others: at the top dose inhibition of complex formation | Rango CFP/YFP FRET sensor + importin beta, 45 min | AID 540263 | hit rate 0.031% among 340,000;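 further: potency means the concentration at half of the fitted maximal effect; 0% = DMSO wells and 100% = buffer wells lacking importin beta; nearly all actives have a fitted effect of over 15% in size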
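Inhibition scored from the CFP 486 nm/YFP 530 nm FRET ratio 45 min after adding 0.125 microM importin beta to 50 nM Rango biosensor preincubated 5 min with compound (room temperature, PBS with DTT, Tween-20, BSA). No-importin wells as positive control.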
DRD3 antagonist: D3 dopamine receptor (human) antagonism. P35462. D3R cells, DiscoveRx beta-arrestin luminescence, antagonist mode; stronger effect = lower value. max response, negative = inhibition, %. hit rate 2.5% among 360,000. AID 652054; in the data active means max response below about -50%; inconclusive means no clear call, values can overlap the other calls; further: on the % scale 0 is the no-effect control and ±100 the full control effect
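Cells plated overnight at 1500 cells/well, then exposed to library compounds with dopamine controls for 90 minutes at 37 degrees C. DiscoveRx reagent added for 30–60 minutes at room temperature; luminescence read, quantitative HTS format.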
Starred values were filed as active, the others as inactive; u = inconclusive; x = no result shown; [ ] = remark or other dose. Unless noted, the call rests on the fitted dose curve.

SMILES	MmCpn inh	Rango dissoc inh	PTAP TSG101 blk	DRD3 agonist	Rango-impB inh	DRD3 antagonist
CCCc1[nH][nH]c(=O)c1C(c1ccc(Br)cc1)C(C#N)C#N (stereo not given)	-1%	-11%	-13%	-11	-3%	0
Cn1c(N)c(C(=O)COC(=O)c2cc(-c3ccccc3)nc3ccccc23)c(=O)n(Cc2ccccc2)c1=O	-2%	u	2%	10	u	24
COc1ccc(/C=C/C(=O)NC(=S)NNC(=O)c2cccnc2)cc1OC	2%	-8%	-11%	3	-1%	-61*
O=C(NCCCN1CCCC1)[C@H](CSCc1ccccc1)N1Cc2ccccc2C1=O	-4%	4%	3%	-16	2%	-60*
CCOc1ccccc1NC(=O)C(C)N(c1ccccc1)S(C)(=O)=O (stereo not given)	x	x	x	37*	x	x
CN(C)S(=O)(=O)Oc1cccc(C(=O)Nc2ccc(Cl)c(Cl)c2)c1	0%	-6%	0%	5	1%	-53*
Cc1c(C(=O)NC2CC2)oc2ccc(S(=O)(=O)N3CCCCCC3)cc12	-4%	8%	-10%	2	-3%	17
Cc1ccc(NC(=O)Nc2cn(C)c(=O)c3ccccc23)c(Cl)c1	x	x	x	2	x	x
COc1ccc(Cc2nn3c(-c4ccccc4OC)nnc3s2)cc1	-4%	4%	2%	6	-2%	-10
COc1ccc(Cl)cc1NC(=O)c1nc(S(C)(=O)=O)ncc1N(Cc1ccc(C)cc1)Cc1ccco1	x	x	x	-11	x	x
COc1cccc(CN(C(=O)c2cccc(C)c2)C2CCS(=O)(=O)C2)c1 (stereo not given)	x	x	x	8	x	x
COc1cc2nc(SCc3ccc(C)cc3)n3nc(CCn4nc(C)cc4C)nc3c2cc1OC	x	x	x	-9	x	x
C/C(=N\Nc1ccc(S(=O)(=O)Nc2ccccc2)cc1[N+](=O)[O-])c1ccncc1	-4%	x	x	x	x	x
CCCCCCN1N=C(C)C(C(=O)c2ccc(Cl)cc2)C1=O (stereo not given)	u	-1%	-3%	2	2%	-83*
O=[N+]([O-])c1cc([N+](=O)[O-])c2cc3ccccc3nc2c1	-1%	-14%	0%	-28	0%	-80*
Clc1cccc(N2CCN(Cc3ccc(Br)o3)CC2)c1	2%	-12%	-3%	-27	-2%	-60*
COc1ccc(NC(=O)c2c(N)c(C(=O)c3ccc(OC)cc3)n3ccccc23)cc1	x	x	x	-9	x	x
COc1ccc2cc1Oc1ccc(cc1)C[C@H]1c3c(cc(OC)c4c3Oc3c(ccc5c3[C@H](C2)N(C)CC5)O4)CCN1C	1%	2%	-8%	-6	-2%	11
Oc1ccc2ccccc2c1CN1CCN(C/C=C/c2ccccc2)CC1	1%	0%	-5%	-26	0%	-56*
Cc1cc(C)n(/N=C/c2cc(Cl)cc(Cl)c2O)c(=O)c1	4%	u	-8%	-28	u	-77*
CC(=O)Nc1ccc(C(=O)Nc2nc(-c3ccccn3)cs2)cc1	-11%	-11%	-2%	-2	0%	-56*
O=C(Cn1[nH]c(=O)c2ccccc2c1=O)NC1CCN(Cc2ccccc2)CC1	2%	-7%	-3%	-8	-7%	-72*
COCCOC(=O)C1=C(C)NC(=O)NC1c1cn(-c2ccccc2)nc1-c1ccccc1 (stereo not given)	x	x	x	3	x	x
Cc1ccc2c(c1)-c1nc(-c3ccc(Cl)cc3)cc(-c3coc4ccccc4c3=O)c1CO2	x	x	x	-10	x	x
CCOC(=O)N1CCC(Nc2c(Nc3ccc(C)c(C)c3)c(=O)c2=O)CC1	0%	-6%	1%	-68	-1%	-71*
SMILES	MmCpn inh	Rango dissoc inh	PTAP TSG101 blk	DRD3 agonist	Rango-impB inh	DRD3 antagonist
O=[N+]([O-])c1ccc(/C=N/Nc2ccc3ccccc3c2)o1	-8%	0%	0%	-19	7%	-89*
COC(=O)C1CCCN1C(=O)c1cccs1 (stereo not given)	1%	-2%	-6%	-4	1%	-76*
Cc1ccc(S(=O)(=O)Nc2ccccc2/C=N/c2nc3ccccc3n2C)cc1	4%	8.2µM*[inhibitor]	-3%	11	u	-3
COc1ccc(N2CCN(C(=O)CN3C(=O)CSc4c3c(C)nn4-c3ccccc3)CC2)cc1	x	x	x	6	x	x
CC(C)n1c(=O)c2oc3ccccc3c2n(Cc2ccccc2F)c1=O	x	x	x	6	x	x
Cc1ccc(NC(=O)c2nc(S(C)(=O)=O)ncc2N(Cc2ccco2)Cc2ccco2)cc1C	x	x	x	-11	x	x
Cc1ccc(NS(=O)(=O)c2cc3[nH]c(=O)c(=O)[nH]c3cc2C)cc1N(C)C	x	x	x	4	x	x
Nc1nnnn1/N=C/C(Br)=C/c1ccccc1	-4%	-2%	-3%	-14	0%	-100*
Cc1ccccc1OCCC(=O)Nc1ccc(S(=O)(=O)N(C)C2CCN(C)CC2)cc1	-1%	2%	-2%	-28	0%	-61*
Cc1nc(NCCc2ccc(S(N)(=O)=O)cc2)c2c3c(sc2n1)CCC3	-1%	-27%	-3%	35*	u	41
OC1(c2ccc(F)cc2)CSC(=Nc2cccnc2)N1Cc1ccco1 (stereo not given)	0%	0%	-2%	1	4%	10
COc1ccc(CN2CCCC(C(=O)c3ccc4c(c3)OCO4)C2)c(F)c1 (stereo not given)	2%	0%	-4%	-4	-4%	-59*
COc1ccc(CNC(=O)Cn2c(=O)ccc3cc(S(=O)(=O)N4CCCC4)ccc32)cc1	x	x	x	3	x	x
CN(C(=O)c1cccc(NC(=O)Cc2cccc([N+](=O)[O-])c2)c1)C1CCCC1	1%	1%	x	-19	0%	-75*
Clc1ccc(NCc2cccnc2)cc1	2%	-9%	-2%	-8	-4%	-7
CCCOc1ccccc1C(=O)N1CCCCC1CCN1CCCCC1 (stereo not given)	x	x	x	49*	x	x
CCCC(=O)NC(=S)c1c(C)n(C)n(-c2ccccc2)c1=O	0%	1%	0%	38*	0%	72
CC(C)C[C@@H](CSc1ccc(Br)cc1)N1CCN(CC(C)C)CCC1=O	0%	0%	x	-43	1%	-50*

Assay outcomes deposited in PubChem BioAssay by National Center for Advancing Translational Sciences (NCATS).
